This passage reports inhibition results from PubChem BioAssay.

Molecules are shown by their SMILES. A number with no mark means an inactive call. The rule behind the calls is not given here.

In the assay the target is Pantothenate synthetase (Mycobacterium tuberculosis (strain ATCC 25618 / H37Rv)) (UniProt P9WIL5). The assay can be described thus: Coupled enzyme confirmation of inhibitors against recombinant Mtb PanC (AID 375).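 Note: 0% = full reaction with vehicle and 100% = no enzyme background.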 The conditions noted are these: coupled enzyme assay; at 10 µM, stronger effect = higher value.
Sequence of Pantothenate synthetase (Mycobacterium tuberculosis (strain ATCC 25618 / H37Rv)) (P9WIL5 whole entry, looked up): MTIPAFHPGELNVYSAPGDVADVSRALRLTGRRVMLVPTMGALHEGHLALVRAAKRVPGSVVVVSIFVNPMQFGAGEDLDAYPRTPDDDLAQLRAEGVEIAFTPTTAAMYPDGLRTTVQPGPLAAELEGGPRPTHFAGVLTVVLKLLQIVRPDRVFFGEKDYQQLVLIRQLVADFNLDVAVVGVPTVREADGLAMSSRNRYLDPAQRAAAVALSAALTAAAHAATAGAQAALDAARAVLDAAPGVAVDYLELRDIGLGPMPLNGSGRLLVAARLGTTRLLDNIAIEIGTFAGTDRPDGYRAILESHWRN
Take `COc1ccc(OCCOC(=O)c2cccs2)cc1`: the inhibition was 0%.

Regarding `COC(=O)C(O)(CC(=O)c1ccc(OC)cc1)C(F)(F)F` (stereo not drawn), the inhibition was 0%.

With `CC1CCN(CCc2nc3cc(NS(=O)(=O)c4ccc(F)cc4)ccc3n2C)CC1`, the inhibition was 5%.

Take `CCCCCC1CC(CC#CCN2CCOCC2)C(=O)O1` (stereo not drawn): the inhibition is 7%.

With `CCOC(=O)c1sc(Nc2nc3c(OC)cccc3s2)nc1C`, the inhibition is 1%.

Regarding `COC(=O)C1C(=O)c2c([nH]c(C(=O)OCCOC(C)C)c2C)CC1C` (stereo not drawn), the inhibition is 0%.

Turning to `Cc1ccc(C(=O)N2CCCC(c3nc4c(nnn4Cc4ccccc4)c(=O)[nH]3)C2)cc1` (stereo not drawn), the inhibition is 1%.

In the case of `Cc1ccnc(NC(=O)CCC(=O)N(CC(=O)NC(C)(C)C)C2CCCC2)c1`, the inhibition is 0%.

Take `CN1C(=O)C(CC(=O)N2CCN(C(c3ccccc3)c3ccccc3)CC2)N(C)C1=O` (stereo not drawn): the inhibition is 0%.

Regarding `O=C(Nc1ccccc1N1CCN(c2ccc(F)cc2)CC1)c1ccccc1`, the inhibition was 0%.

Turning to `CCOC(=O)C1CCN(C(=O)CSc2n[nH]c(=O)[nH]c2=O)CC1`, the inhibition is 0%.

On to `CCOC(=O)c1cccc(NC(=O)CS(=O)(=O)Cc2nc(-c3cccc(OC)c3)oc2C)c1`, for which the inhibition was 0%.

For `O=C(CSc1nnc2c3cc(F)ccc3nc(-c3ccccc3)n12)N1CCOCC1`, the inhibition is 0%.

As to `CN(C)c1ccnc(NCc2ccccc2)c1C#N`, the inhibition was 0%.

In the case of `CC1CCCN(C(=O)CN2C(=O)c3ccccc3C2=O)C1` (stereo not drawn), the inhibition was 3%.

In the case of `CN(C)CCCN1C(=O)C(=O)/C(=C(/O)c2ccncc2)C1c1cccc(Br)c1` (stereo not drawn), the inhibition was 1%.

For `COC(=O)CCSCc1cn2cc(Cl)ccc2n1`, the inhibition was 0%.

For the molecule `O=C1C2C3C=CC(C3=C3CCCCC3)C2C(=O)N1c1ccccc1` (stereo not drawn), the inhibition was 0%.

As for `Cc1ccccc1-n1c(Cn2c(=O)sc3ccccc32)nnc1SCC(N)=O`, the inhibition is 3%.

Regarding `CCn1nnc(-c2ccccc2NC(=O)c2ccc(-n3cnnn3)cc2)n1`, the inhibition is 9%.

Take `CCOCCCNC(=O)C1CC(=O)N(C2CCCC2)C1` (stereo not drawn): the inhibition was 2%.

Consider `CC(=O)C1=C(O)C(=O)N(Cc2cccnc2)C1c1ccccc1` (stereo not drawn), for which the inhibition is 3%.

Turning to `CCCC(CCC)C(=O)OC1C[C@H]2CC[C@@H](C1)[N+]2(C)C` (stereo partly drawn), the inhibition is 0%.

What is called inhibition is the relative decrease from the control value, in per cent.
